Data as given in PubChem BioAssay (NCI).
The panel holds about 79,000 compounds, 15% with a hit somewhere; the sample as a whole holds those more often. Active and inactive are the calls of the source. Rule as the data show it: active = growth inhibition above about 70%; inactive = the rest.

Experiments:
[1] = NCI Yeast Anticancer Drug Screen. Data for the rad52 strain (AID 147);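 also: 0% = growth of vehicle-treated control cultures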; conditions: S. cerevisiae rad52 mutant growth inhibition, stronger effect = higher value
Method in brief: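 Compounds are applied to a genetically defined yeast strain lacking normal DNA damage repair, and inhibition of growth is expressed relative to cultures given vehicle only.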

[2] = NCI Yeast Anticancer Drug Screen. Data for the wt1 strain (AID 149);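 also: 0% = growth of vehicle-treated wt1 cultures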; conditions: S. cerevisiae wt1 strain (SPY 50644) growth inhibition, stronger effect = higher value
Method in brief: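 Vehicle-normalised growth inhibition; strain wt1; compound exposure.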

[3] = NCI Yeast Anticancer Drug Screen. Data for the rad50EPP+ strain (AID 151);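 also: 0% = growth of vehicle-treated control cultures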; conditions: S. cerevisiae rad50 mutant strain, stronger effect = higher value
Method in brief: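 Compounds were applied to the rad50EPP+ yeast strain, which bears a defined DNA repair alteration, and growth inhibition was determined relative to vehicle-treated cultures.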

[4] = NCI Yeast Anticancer Drug Screen. Data for the mgt1 strain (AID 153); conditions: S. cerevisiae mgt1 mutant growth inhibition, stronger effect = higher value
Method in brief: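 Strain: mgt1 yeast, one of a set carrying defined DNA damage repair or cell cycle control alterations. Compound-treated growth compared with vehicle.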

[5] = NCI Yeast Anticancer Drug Screen. Data for the rad50 strain (AID 155);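 also: 0% = growth of vehicle-only cultures of the same strain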; conditions: S. cerevisiae rad50 strain growth inhibition, stronger effect = higher value
Method in brief: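 A DNA repair-deficient yeast mutant serves as the test organism; compound-induced growth inhibition is calculated against vehicle-treated cells.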

[6] = NCI Yeast Anticancer Drug Screen. Data for the mec2-1 strain (AID 157); conditions: S. cerevisiae mec2-1 strain, stronger effect = higher value
Method in brief: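 Strain: mec2-1 (DNA repair/cell cycle alteration). Compound exposure, then growth measured; inhibition expressed relative to vehicle.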

[7] = NCI Yeast Anticancer Drug Screen. Data for the rad14 strain (AID 159);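 also: 0% = growth of vehicle-treated control cultures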; conditions: S. cerevisiae rad14 strain growth inhibition, stronger effect = higher value
Method in brief: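 Vehicle-treated cultures served as the baseline for growth inhibition of a DNA repair-mutant yeast strain exposed to each compound.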

[8] = NCI Yeast Anticancer Drug Screen. Data for the sgs1 mgt1 strain (AID 161);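 also: 0% = growth of cultures given vehicle only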; conditions: S. cerevisiae sgs1 mgt1 strain, stronger effect = higher value
Method in brief: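 Test agents were incubated with a DNA-repair-mutant yeast strain. Growth was then read and compared against vehicle-treated controls.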

[9] = NCI Yeast Anticancer Drug Screen. Data for the CLN2oe strain (AID 163);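 also: 0% = growth of vehicle-only control cultures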; conditions: S. cerevisiae CLN2oe strain, stronger effect = higher value
Method in brief: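 Growth of a genetically modified yeast strain is measured after compound exposure and compared with cultures given vehicle alone.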

[10] = NCI Yeast Anticancer Drug Screen. Data for the cln2 rad14 strain (AID 165);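 also: 0% = growth equal to vehicle treated cultures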; conditions: S. cerevisiae cln2 rad14 strain, stronger effect = higher value
Method in brief: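 Compounds are applied to the cln2 rad14 yeast strain, and growth is then compared with that of vehicle-treated cultures to give inhibition.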

[11] = NCI Yeast Anticancer Drug Screen. Data for the bub3 strain (AID 167); conditions: S. cerevisiae bub3 mutant strain, stronger effect = higher value
Method in brief: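 Inhibition values come from growth of compound-treated mutant yeast normalised to vehicle-treated controls.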

[12] = NCI Yeast Anticancer Drug Screen. Data for the wt2 strain (AID 169);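 also: 0% = growth of vehicle-treated yeast cultures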; conditions: S. cerevisiae wt2 strain growth inhibition, stronger effect = higher value
Method in brief: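 This strain belongs to a panel of yeast strains with defined genetic alterations in DNA damage repair or cell cycle control. Compounds are applied, and growth inhibition is measured against vehicle-treated cultures.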

[13] = NCI Yeast Anticancer Drug Screen. Data for the mlh1 strain (AID 171);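 also: 0% = growth of vehicle-treated control cultures of the same strain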; conditions: S. cerevisiae mlh1 strain growth inhibition, stronger effect = higher value
Method in brief: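 Growth of the mutant yeast strain after compound exposure, expressed as inhibition relative to vehicle-only controls.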

[14] = NCI Yeast Anticancer Drug Screen. Data for the sgs1 strain (AID 173);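 also: 0% = growth of vehicle-only control cultures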; conditions: S. cerevisiae sgs1 mutant, stronger effect = higher value
Method in brief: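 Growth of a yeast strain bearing a defined genetic alteration is measured after compound treatment. Inhibition is expressed relative to vehicle-only controls.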

[15] = NCI Yeast Anticancer Drug Screen. Data for the mlh1 rad18 strain (AID 175); conditions: S. cerevisiae mlh1 rad18 strain growth inhibition, stronger effect = higher value
Method in brief: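 Read-out is yeast growth inhibition, calculated against vehicle-only controls. The compound was applied to a strain engineered with DNA damage repair alterations.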

[16] = NCI Yeast Anticancer Drug Screen. Data for the rad18 strain (AID 177); conditions: S. cerevisiae rad18 mutant growth inhibition, stronger effect = higher value
Method in brief: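 Growth of the mutant yeast strain after compound exposure, normalised to vehicle-only cultures.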

[17] = at 5.0 µM (retest, dose inferred, filed as 0.5)
[18] = at 50.0 µM (retest, dose inferred, filed as 5.0)

Measured: growth inhibition

O=C(NCCCNCCN1C(=O)c2cccc3cc([N+](=O)[O-])cc(c23)C1=O)c1cc(-c2ccccc2)nc2ccccc12
inactive: [1]; at 1.2 µM -2% | [1]; at 3.7 µM 2% | [1]; at 11.0 µM 6% | [1]; at 33.0 µM 38% | [2]; at 1.2 µM 0% | [2]; at 3.7 µM -1% | [2]; at 11.0 µM -2% | [2]; at 33.0 µM -6% | [3]; at 1.2 µM 0% | [3]; at 3.7 µM 2% | [3]; at 11.0 µM 8% | [3]; at 33.0 µM 19% | [3]; at 100.0 µM 57% | [4]; at 1.2 µM -1% | [4]; at 3.7 µM 0% | [4]; at 11.0 µM -1% | [4]; at 33.0 µM 8% | [5]; at 1.2 µM -2% | [5]; at 3.7 µM 2% | [5]; [17] -11% | [5]; at 11.0 µM 8% | [5]; at 33.0 µM 64% | [6]; at 1.2 µM 0% | [6]; at 3.7 µM -1% | [6]; [17] -1% | [6]; at 11.0 µM 0% | [6]; at 33.0 µM 5% | [7]; at 1.2 µM -1% | [7]; at 3.7 µM -1% | [7]; at 11.0 µM 4% | [7]; at 33.0 µM 21% | [8]; [17] -2% | [9]; at 1.2 µM 1% | [9]; at 3.7 µM 3% | [9]; at 11.0 µM -4% | [9]; at 33.0 µM 10% | [10]; [17] 33% | [11]; at 1.2 µM -4% | [11]; at 3.7 µM 0% | [11]; [17] -9% | [11]; at 11.0 µM 2% | [11]; at 33.0 µM 9% | [12]; at 1.2 µM -1% | [12]; at 3.7 µM -1% | [12]; at 11.0 µM -2% | [12]; at 33.0 µM -2% | [13]; at 1.2 µM -3% | [13]; at 3.7 µM 1% | [13]; at 11.0 µM 1% | [13]; at 33.0 µM 9% | [14]; at 1.2 µM -1% | [14]; at 3.7 µM 1% | [14]; at 11.0 µM 2% | [14]; at 33.0 µM 17% | [15]; [17] -1% | [16]; at 1.2 µM -3% | [16]; at 3.7 µM -2% | [16]; at 11.0 µM -1% | [16]; at 33.0 µM 10%
active: [1]; at 100.0 µM 98% | [2]; at 100.0 µM 96% | [4]; at 100.0 µM 99% | [5]; [18] 98% | [5]; at 50.0 µM 94.3% | [5]; at 100.0 µM 99% | [6]; [18] 86% | [6]; at 50.0 µM 91% | [6]; at 100.0 µM 99% | [7]; at 100.0 µM 99% | [8]; [18] 96% | [8]; at 50.0 µM 93.5% | [9]; at 100.0 µM 98% | [10]; [18] 78% | [10]; at 50.0 µM 93.6% | [11]; [18] 97% | [11]; at 50.0 µM 93.3% | [11]; at 100.0 µM 98% | [12]; at 100.0 µM 99% | [13]; at 100.0 µM 99% | [14]; at 100.0 µM 98% | [15]; [18] 97% | [15]; at 50.0 µM 97.6% | [16]; at 100.0 µM 99%

O=C1/C(=C/c2ccccc2)CCCC1CN1CCCCC1 (stereo unspecified)
inactive: [1]; at 1.2 µM 13% | [1]; at 3.7 µM 35% | [1]; at 11.0 µM 56% | [2]; at 1.2 µM 10% | [2]; at 3.7 µM 19% | [2]; at 11.0 µM 28% | [2]; at 33.0 µM 31% | [2]; at 100.0 µM 34% | [3]; at 1.2 µM -2% | [3]; at 3.7 µM -1% | [3]; at 11.0 µM 15% | [3]; at 33.0 µM 46% | [3]; at 100.0 µM 51% | [4]; at 1.2 µM 16% | [4]; at 3.7 µM 44% | [4]; at 11.0 µM 59% | [5]; at 1.2 µM 13% | [5]; at 3.7 µM 26% | [5]; [17] 29% | [5]; at 11.0 µM 39% | [5]; at 33.0 µM 61% | [5]; at 100.0 µM 68% | [6]; at 1.2 µM 16% | [6]; at 3.7 µM 22% | [6]; [17] 32% | [6]; at 11.0 µM 34% | [6]; at 33.0 µM 48% | [6]; at 100.0 µM 57% | [7]; at 1.2 µM 48% | [8]; [17] 40% | [9]; at 1.2 µM 40% | [9]; at 3.7 µM 59% | [9]; at 11.0 µM 67% | [10]; [17] 65% | [10]; [18] 69% | [11]; at 1.2 µM 30% | [11]; at 3.7 µM 53% | [11]; [17] 12% | [12]; at 1.2 µM 19% | [12]; at 3.7 µM 31% | [12]; at 11.0 µM 51% | [13]; at 1.2 µM 4% | [13]; at 3.7 µM 16% | [13]; at 11.0 µM 26% | [13]; at 33.0 µM 34% | [13]; at 100.0 µM 38% | [14]; at 1.2 µM 29% | [14]; at 3.7 µM 42% | [14]; at 11.0 µM 67% | [15]; [17] 43% | [16]; at 1.2 µM 34% | [16]; at 3.7 µM 59%
active: [1]; at 33.0 µM 72% | [1]; at 100.0 µM 78% | [4]; at 33.0 µM 85% | [4]; at 100.0 µM 96% | [5]; [18] 79% | [5]; at 50.0 µM 72.3% | [6]; [18] 74% | [6]; at 50.0 µM 75.2% | [7]; at 3.7 µM 70% | [7]; at 11.0 µM 92% | [7]; at 33.0 µM 98% | [7]; at 100.0 µM 98% | [8]; [18] 80% | [8]; at 50.0 µM 85.7% | [9]; at 33.0 µM 80% | [9]; at 100.0 µM 83% | [10]; at 50.0 µM 75.4% | [11]; at 11.0 µM 79% | [11]; at 33.0 µM 95% | [11]; [18] 83% | [11]; at 50.0 µM 82.9% | [11]; at 100.0 µM 97% | [12]; at 33.0 µM 79% | [12]; at 100.0 µM 87% | [14]; at 33.0 µM 86% | [14]; at 100.0 µM 91% | [15]; [18] 75% | [15]; at 50.0 µM 74.7% | [16]; at 11.0 µM 74% | [16]; at 33.0 µM 83% | [16]; at 100.0 µM 90%
